Source: PubChem (National Center for Advancing Translational Sciences (NCATS))
KB-V1 cytotox: kills drug-selected multidrug resistant KB-V1 cells. actives 3.4% (n = 400,000). KB-V1 MDR cells viability, CellTiter-Glo, 72 h. Potency, µM (titrated, usually from 46.1 µM), most hits filed as cytotoxic. AID 1347076; further: potency means the concentration at half of the fitted maximal effect; on the % scale 0 is the no-effect control and ±100 the full control effect; nearly all actives have a fitted effect of over 60% in size
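KB-V1, DMEM (no phenol red) + 10% FBS; cpd pin-transferred, titration series; 72 h, 37 degrees C; CellTiter-Glo, luminescence. Data normalized, curve-fit.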
SW480 rerep: inducers of DNA re-replication in SW480 colon cancer cells | SW480 DNA re-replication, Hoechst DNA content imaging, 48 h | actives 1.8% (n = 340,000) | Potency, µM (doses to about 46.1 µM), for inactives: at the top dose re-replication activation, actives largely listed as activators | AID 624297; further: potency means the concentration at half of the fitted maximal effect; % of control where 0% means no effect; nearly all actives have a fitted effect of over 55% in size
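Cells (250 per well) received 23 nL compound or DMSO by pin tool and were kept 48 hr at 37 C, 5% CO2. Nuclei were then stained with Hoechst for 40 min and scanned for DNA content.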
KCNH2 3.1 block: KCNH2 3.1 (human) potassium channel inhibition | U2OS KCNH2 3.1, thallium flux FluxOr; active compounds read low | activity change, % (tested at about 1.8 µM) | actives 0.95% (n = 340,000);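 active means maximum activity change below -70%; inconclusive means maximum activity change from -70% to -50%; inactive means maximum activity change above -50%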;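 further: thallium influx rate constant from kinetic fluorescence after stimulation buffer; on the % scale 0 is the no-effect control and ±100 the full control effect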
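Normalized rate constant (relative to positive and negative DMSO controls) derived from a 2 min kinetic fluorescence read after stimulation; U2OS cells expressing the 3.1 isoform via virus at 1.77 x 10^8 /mL.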
KB-3-1 tox: KB-3-1 parental cell cytotoxicity | Potency, µM (doses to about 46.1 µM), usual class: cytotoxic | KB-3-1 viability, CellTiter-Glo ATP luminescence, 72 h | actives 1.4% (n = 400,000); further: potency means the concentration at half of the fitted maximal effect; on the % scale 0 is the no-effect control and ±100 the full control effect; nearly all actives have a fitted effect of over 60% in size
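Viability of parental KB-3-1 cells, measured by CellTiter-Glo luminescence, followed a 72 h incubation at 37 °C with pinned compounds in phenol-red-free DMEM containing 10% FBS.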
KCNH2 WT inh: KCNH2 (human, wildtype) channel inhibition; U2OS, BacMam KCNH2, thallium flux FluxOr; active compounds read low; actives 0.37% (n = 340,000); activity change, % at 1.84 µM; Q12809; AID 720551;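 active means maximum activity change below -70%; inconclusive means maximum activity change between -70% and -50%; inactive means maximum activity change above -50%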; further: on the % scale 0 is the no-effect control and ±100 the full control effect
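U2OS cells were transduced with wild-type KCNH2 virus (2.03 x 10^8 / mL) for 4 h at room temperature, then cultured overnight at 37 C. Thallium flux was read with FluxOr dye. Rate constants were normalized to DMSO controls.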
MCF10A rereplic: inducers of DNA re-replication in MCF 10A breast cells. MCF 10A DNA re-replication, Hoechst nuclear intensity, 48 h. Potency, µM (highest dose often 46.1 µM), for the others: at the top dose activity, positive = re-replication, actives largely listed as activators. actives 2.9% (n = 350,000). AID 624296; further: potency means the concentration at half of the fitted maximal effect; % of control where 0% means no effect; nearly all actives have a fitted effect of over 50% in size
* = called active by the depositor; i = inactive; ? = inconclusive; . = not tested or not shown; [ ] = remark or other dose. A selection: hits, their analogues and other compounds. The true share with any hit is near 7.6%. Unless noted, the call rests on the fitted dose curve; in most records, active means well fitted curve in the direction sought with a large enough effect; inconclusive means small, poorly fitted or top-dose-only effect, or another doubt; inactive means no such curve, though single readings can be large; an effect the other way counts as inactive or inconclusive.

SMILES	KB-V1 cytotox	SW480 rerep	KCNH2 3.1 block	KB-3-1 tox	KCNH2 WT inh	MCF10A rereplic
CCOC(=O)C1(CCOc2ccccc2)CCN(Cc2ccc(OC)cc2)CC1	?	?	-120*	i	-98*	10%
CN(C(=O)CSc1ncnc2sc3c(c12)CCCC3)C1CCS(=O)(=O)C1 (stereo not drawn)	i	-1%	13	i	2	9%
O=C(Nc1ccccc1)c1ccc(Cn2cc(C(F)(F)F)ccc2=O)cc1	15µM*	1%	11	i	15	13%
CN1C/C(=C/c2ccsc2)C(=O)/C(=C/c2ccsc2)C1	?	3.3µM*	.	?	2	18µM*
CCCCOP(=O)(OCCCC)C1(NS(=O)(=O)c2ccccc2)C=CC(=O)c2ccccc21 (stereo not drawn)	?	?	-82*	?	-12	?
O=C(N/N=C/c1c(O)n(-c2ccccc2Cl)c(=O)c2ccccc12)C1COc2ccccc2O1 (stereo not drawn)	?	?	-7	?	-18	21µM*
CCS(=O)(=O)N1Cc2cc(C(=O)NCC3CC3)nc(-c3cccc(-c4cccnc4)c3)c2[C@@H]1CCO	i	.	.	?	.	.
Cc1ccc(S(=O)(=O)c2nc(Nc3ccccc3C#N)sc2Cl)cc1	i	-15%	8	i	-1	25%
Cc1nc2sc(C(=O)c3ccccc3)c(N)c2c(C)c1C	?	1%	-1	i	-1	-2%[9.22 µM]
COc1ccc(S(=O)(=O)N2CCN(S(=O)(=O)c3ccc4c(c3)OCCO4)CC2)cc1	i	6%	8	i	2	-5%
N#Cc1c(N)n(C2OC(CO)C(O)C2O)c2ncnc(N)c12 (stereo not drawn)	0.21µM*	?	5	0.23µM*	-49	0.23µM*
CCOc1ccc(S(=O)(=O)N2CCC(C(=O)NCc3ccccn3)CC2)cc1	i	-2%	18	i	6	-1%
CC(=O)c1sc(NC(=O)C2(F)C(F)(F)C(F)(F)C(F)(F)C(F)(F)C2(F)F)nc1C	7.3µM*	0%	3	?	-18	9.2µM*
CCN(CC)C(=O)C1=C(C)N(CCCOC)C(=O)C(CC(=O)NCCN2CCOCC2)C1 (stereo not drawn)	i	.	5	i	-5	.
COc1cccc(C(C)(O)c2nc(-c3ccc(S(C)(=O)=O)cc3)cs2)c1 (stereo not drawn)	16µM*	.	.	18µM*	.	.
CCCc1cc(=O)n2[nH]cc(-c3ccc(Cl)cc3)c2n1	7.3µM*	18µM*	1	16µM*	-1	?
Cc1nc(NC(=O)c2ccccc2)sc1-c1csc(NCc2ccccc2)n1	i	0%	-7	i	0	9%
CCCCn1c(-c2ccccc2)cnc1SCC(=O)NCCc1ccc(OC)c(OC)c1	?	2%	-11	i	-7	-10%
CCc1ccc(NCc2cc3cc4c(cc3n(CC(=O)Nc3cccc(OC)c3)c2=O)OCO4)cc1	i	.	.	i	.	.
CCc1ccc(NC(=O)N(CCN2CCOCC2)Cc2ccc3c(c2)CCCN3CC)cc1	21µM*	0%	2	i	5	18%
CO/N=C/NC(=O)c1ccc([N+](=O)[O-])c(CS(=O)(=O)c2ccc(Cl)cc2)c1	i	?	-4	i	3	?
CCCN(Cc1ccc(C)cc1)C(=O)c1ccc(CNS(=O)(=O)c2ccc(C(C)=O)cc2)cc1	i	-18%	2	i	2	48%
CC1CCc2c(sc(NC(=O)C3c4ccccc4Oc4ccccc43)c2C#N)C1 (stereo not drawn)	i	.	.	i	.	.
Cc1ccc2cc3c(NC(=O)c4ccco4)nn(C)c3nc2c1	?	?	-16	?	14	18µM*
Cn1cc([N+](=O)[O-])c(C(=O)Nc2sc3c(c2C#N)CCC3)n1	?	?	4	?	2	3.7µM*
SMILES	KB-V1 cytotox	SW480 rerep	KCNH2 3.1 block	KB-3-1 tox	KCNH2 WT inh	MCF10A rereplic
CCOC(=O)N1CCC(NC(=O)c2cnn(-c3ccc(C)cc3C)c2C2CCN(C(=O)OC(C)(C)C)CC2)CC1	i	.	.	i	.	.
Cc1cc(/C=C2\SC(=S)N(Cc3ccco3)C2=O)c(C)n1-c1ccccc1	i	-2%	-23	i	-81*	5.8µM*
COc1ccc(NC(=O)CCN(c2ccc(OC)cc2)S(=O)(=O)c2ccc(C)c(C)c2)cc1	8.2µM*	8%	-33	i	4	9%
COc1ccc(C(=O)C2CCCN(Cc3cn(C)nc3-c3ccccc3)C2)cc1F (stereo not drawn)	i	-7%	-71*	i	21	20%
CC(C)C(=O)NCCn1ccc2ccccc21	i	6%	36	i	4	2%
COC(=O)c1ccc(NC(=O)CN2C(=O)CC(c3ccccc3)Sc3ccccc32)cc1 (stereo not drawn)	?	.	.	i	.	.
O=C(CCSc1nc2ccccc2s1)N/N=C/c1c(O)ccc2ccccc12	i	6.5µM*	-5	?	-4	21µM*
CCc1ccccc1NC(=O)CSc1nc2n[nH]c(C)c2c(=N)n1-c1cccc(OC)c1	8.2µM*	18%	-1	i	-8	?
O=C(CSc1nnc(-c2ccccc2)n1Cc1ccccc1)NNC(=O)c1ccccc1O	i	5.2µM*	6	?	-8	20%
CCc1ccc(NC(=S)Nc2cccc3cnccc23)cc1	21µM*	6%	-35	?	-7	2%
CCCOCCOC(=O)C1=C(C)NC(=O)NC1c1cc(Cl)c(O)c(OC)c1 (stereo not drawn)	i	-4%	-72*	i	-6	8%
